Compound activity (PubChem BioAssay)
DENV2 CPE rescue: inhibitors of DENV2 cytopathic effect | CPE inhibition, % at 9.99 µM | DENV2-infected cells, cytopathic effect rescue, plate reader | 350,000 compounds, 1.7% hits | AID 651640; in the data active = CPE inhibition above about 20%, passing the limit was not always enough; inconclusive = no clear call, values can overlap the other calls; tested in BHK-21 cells;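 note: 0% = median of neutral control wells and 100% = median of positive control wells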
dFosB act: activators of mouse delta FosB homodimer; P13346; purified delta FosB, TAMRA-CDK5 oligo fluorescence polarization; percent of positive-control signal above neutral wells; activation, % at 25 µM; 340,000 compounds, 0.99% hits;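 active = mean activation above about 17%, with every replicate also reaching it, limit read from the data, passing the limit was not always enough; inconclusive = only one of the two conditions met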
INS-1E GSIS act: GLuc luminescence reporter in INS-1E cells, primary screen for activators of glucose-dependent secretion of insulin; activation, % at 16.6 µM; INS-1E GLuc reporter insulin secretion, 2-3 h; 370,000 compounds, 0.61% hits; AID 743287;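 active = lowest replicate activation of at least 40%, so every replicate reaches that level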;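 note: 0% = median of neutral control wells and 100% = median of IBMX positive control wells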
MLL AF4-AF9 inh: MLL-AF4/AF9 protein interaction inhibition. P42568. AlphaScreen, biotin-AF4 peptide binding to FLAG-AF9. inhibition, % at 10 µM. 350,000 compounds, 0.47% hits;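 active = every replicate reaching a set inhibition limit, whatever the replicate mean, cut at about 25% in these data; inconclusive = mean inhibition reaches that limit but some replicates miss it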;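 note: 0% = plate neutral control median and 100% = total signal loss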
Target sequence (P42568 whole entry, looked up): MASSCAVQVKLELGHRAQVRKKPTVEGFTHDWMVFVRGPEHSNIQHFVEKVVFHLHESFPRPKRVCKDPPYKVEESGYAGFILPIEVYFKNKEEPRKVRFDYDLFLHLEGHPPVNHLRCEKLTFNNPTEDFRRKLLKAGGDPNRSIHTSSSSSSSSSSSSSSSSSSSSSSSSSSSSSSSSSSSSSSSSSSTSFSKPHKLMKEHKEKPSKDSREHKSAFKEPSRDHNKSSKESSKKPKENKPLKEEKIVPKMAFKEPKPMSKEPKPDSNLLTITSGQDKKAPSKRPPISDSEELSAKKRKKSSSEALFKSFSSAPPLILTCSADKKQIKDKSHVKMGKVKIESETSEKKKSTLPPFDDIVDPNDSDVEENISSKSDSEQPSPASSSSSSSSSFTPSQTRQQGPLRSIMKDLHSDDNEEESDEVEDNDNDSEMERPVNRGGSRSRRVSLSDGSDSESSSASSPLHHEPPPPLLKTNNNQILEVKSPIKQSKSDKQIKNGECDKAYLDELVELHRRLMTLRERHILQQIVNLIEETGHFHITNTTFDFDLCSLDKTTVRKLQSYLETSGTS
RAD54 inh: RAD54 (human) branch migration inhibition | Q92698 | inhibition, % at 10.4 µM | 360,000 compounds, 0.14% hits | RAD54 Holliday junction branch migration, FAM/BHQ fluorescence;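 active = mean normalized replicate activity at least 40 and at least half of replicates scoring 40 or more; inconclusive = only one of the two criteria met; inactive = mean below 40 and under half of replicates reaching 40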;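 note: 0% = median of neutral control wells and 100% = median of positive control wells; inhibitors cause a drop in the FAM fluorescence signal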
RAD52 anneal inh: blocks human RAD52 DNA annealing; recombinant RAD52 DNA annealing, FRET fluorescence; inhibition, % at 18.7 µM; 360,000 compounds, 0.46% hits; AID 651710;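 active = every replicate showing at least 50% inhibition; inconclusive = mean inhibition at least 50% but not in every replicate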
DNA binding: binds DNA, flagging false Rad54 inhibitor hits | shares compounds with RAD54 inh | Acridine orange-DNA displacement, fluorescence polarization, 20 min | AC50, µM (top dose mostly 35 µM), for the others: at the highest dose activity change, negative = DNA binding | 460 compounds, 8% hits | AID 651673;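 active = signal drop giving an AC50 within twice the top valid tested concentration of each sample, actives reach about 35 µM in these data; inactive = activity opposite to expected, plus the rest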;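 note: polarization loss reports compound binding to salmon sperm DNA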
RAD52 DNA ctr: binds DNA, flagging false RAD52 inhibitor hits; AID 652128; shares compounds with RAD52 anneal inh; AC50, µM; Salmon sperm DNA/acridine orange FP displacement, DNA binding; 1,000 compounds, 8% hits;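 active = fitted half-maximal concentration for signal loss at or below twice the highest dose tested, in every separate run, actives reach about 64 µM in these data; inconclusive = runs disagree, or flat partial signal loss, or poor fit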
* = called active by the depositor; i = inactive; ? = inconclusive; nt = no result given. Only some compounds are listed: those with a hit (about 3.1% of all), similar ones and a draw of the others.

SMILES | DENV2 CPE rescue | dFosB act | INS-1E GSIS act | MLL AF4-AF9 inh | RAD54 inh | RAD52 anneal inh | DNA binding | RAD52 DNA ctr
CCN(CC)CCN(C(=O)c1ccc(C(=O)c2ccccc2)cc1)c1nc2ccc(OC)cc2s1 | 3.0 | ? | -33.8 | 9.9 | 1.9 | -0.8 | nt | nt
Cc1ccc2nc3c(cc(C(=O)NCc4ccccc4)c(=N)n3CCCn3ccnc3)c(=O)n2c1 | -1.0 | 7.6 | 9.5 | -1.4 | 27.1 | -256.5 | nt | nt
CC(C)Sc1nc2sc(-c3ccccc3)cc2c(=O)n1N | nt | -4.4 | nt | nt | -1.3 | nt | nt | nt
CC(=O)Nc1cc(-c2ccc(N3CCN(C)CC3)cc2)cn2c(-c3ccc(S(C)(=O)=O)cc3)cnc12 | 9.5 | nt | nt | 12.6 | 104.1* | 73.3* | -5.3% | i
N=c1c(C(=O)NCCN2CCOCC2)cc2c(=O)n3ccccc3nc2n1CCCN1CCOCC1 | -4.9 | 13.7 | -0.2 | 0.0 | 56.8* | 77.0* | 6.9% | i
C[C@H](CO)N1C[C@H](C)[C@@H](CN(C)S(=O)(=O)c2ccccc2)Oc2ncc(C#CCN(C)C)cc2C1=O | 4.2 | nt | -1.6 | -1.6 | -3.6 | 3.0 | nt | nt
Cc1cc(N2CCN(C)CC2)nc2ccc(NC(=S)NCCN3CCc4ccccc4C3)cc12 | -4.5 | 34.7* | -3.3 | ? | 88.9* | 80.6* | 5.4% | nt
CCOC(=O)c1cnc2c(C)cccc2c1NCCCN1CCOCC1 | -3.4 | 5.5 | 10.8 | 1.8 | 95.1* | 17.3 | -18.6% | nt
CCN1CCN(c2cc(C)c3cc(NC(=S)NCCCN4CCc5ccccc5C4)ccc3n2)CC1 | ? | 36.7* | nt | ? | 98.4* | 105.7* | -7.9% | i
CN(C)CCNC(=O)c1cccc(-c2cnc3c(NC=O)cc(-c4ccc(S(C)(=O)=O)cc4)cn23)c1 | 12.4 | nt | -1.7 | 9.2 | 65.0* | 95.7* | -16.6% | i
CCN1CCc2c(sc(NC(=O)c3ccc(C(=O)c4ccccc4)cc3)c2C(N)=O)C1 | 10.6 | ? | -11.2 | 1.6 | ? | -41.0 | 9.2% | nt
COc1ccccc1NC(=O)CNC(=O)c1ccccc1 | nt | 2.1 | nt | nt | 51.7* | nt | -13.6% | nt
CN1CCN(c2nc(-c3cccnc3)nc3ccccc23)CC1 | 1.7 | -23.2 | 23.6 | -15.7 | 57.4* | -4.4 | -19.7% | nt
Cc1cc2oc3cc(NCCC4CCCN4C)ccc3c(=O)c2cc1C (stereo not drawn) | ? | ? | nt | 0.2 | 69.4* | -261.0 | -14.7% | nt
COc1ccc2nc(C)cc(Nc3ccc(N4CCOCC4)cc3)c2c1 | nt | 30.2* | nt | nt | ? | nt | -4.7% | nt
COc1cccc(-c2cc(NC=O)c3ncc(-c4cccc(C(=O)NCCN(C)C)c4)n3c2)c1 | -4.4 | nt | 3.3 | ? | 81.0* | 94.2* | 8.0% | i
CCN(CC)CCNC(=S)Nc1ccc2nc(N3CCN(CC)CC3)cc(C)c2c1 | 6.1 | 18.4* | 47.6* | 10.8 | 78.7* | 92.5* | -0.8% | i
COc1cc(NCCCNC(C)C)c2nccc(C)c2c1 | 7.8 | 11.4 | 8.8 | 9.8 | 83.5* | 60.5* | -5.4% | nt
Cc1cc(O)cc2c(=O)c3ccccc3sc12 | -5.0 | -10.7 | 0.3 | -6.3 | nt | 2.4 | nt | nt
CCCN(CCC)CCCNC(=O)c1cc2c(-c3ccc(OC)c(OC)c3)nn(C)c2s1 | -1.3 | 0.0 | -9.2 | 4.2 | 104.3* | 89.8* | -12.7% | i
Cc1cccc(Cn2c(Sc3nc(C)cs3)nc3c2c(=O)[nH]c(=O)n3C)c1 | nt | 6.4 | nt | nt | ? | nt | 14.3% | nt
O=C(C[C@@H]1CC[C@H](NC(=O)Cc2ccccn2)[C@@H](CO)O1)NCCCN1CCOCC1 | 2.6 | nt | 33.9 | -1.3 | 5.6 | -6.5 | nt | nt
COc1ccc(C(CNS(=O)(=O)c2ccc(NC(C)=O)c(OC)c2)N2CCCCC2)cc1 (stereo not drawn) | 11.1 | 0.0 | -2.6 | -2.4 | 11.7 | 1.1 | nt | nt
COc1cccc(C#Cc2cnc3c(c2)C(=O)N([C@H](C)CO)C[C@H](C)[C@H](CN(C)C(=O)C2CC2)O3)c1 | 1.6 | nt | -4.6 | -2.4 | 5.4 | 7.2 | nt | nt
Oc1cccc2ccc(Nc3ccccn3)nc12 | nt | 5.4 | nt | nt | 94.3* | nt | -9.2% | nt
SMILES | DENV2 CPE rescue | dFosB act | INS-1E GSIS act | MLL AF4-AF9 inh | RAD54 inh | RAD52 anneal inh | DNA binding | RAD52 DNA ctr
CCC(=O)Nc1ccc2c(c1)C(=O)N(C)C[C@H](OC)[C@H](C)CN(Cc1ccccc1OC)[C@H](C)CO2 | -5.5 | nt | 2.0 | -6.9 | -4.6 | 25.2 | nt | nt
CN(C)CCCNc1nc(-c2ccccc2)nc2ccccc12 | 2.4 | -19.9 | 47.9 | -0.6 | 66.6* | 48.5 | -21.6% | nt
CCCSc1nc2c(cnn2-c2ccc(C)c(C)c2)c(=O)[nH]1 | 5.4 | -6.5 | nt | -3.3 | 2.1 | -3.3 | nt | nt
CNC(=O)C1=C[C@H](c2ccc(C(=O)OC)cc2)C[C@H](OCc2ccc(CO)cc2)O1 | -4.2 | nt | nt | -3.2 | 4.5 | 20.3 | nt | nt
C[C@H](CO)N1C[C@H](C)[C@@H](CN(C)Cc2ccc(C(=O)O)cc2)Oc2ccc(NC(=O)CCN3CCOCC3)cc2CC1=O | -3.1 | nt | 16.5 | nt | 7.3 | nt | nt | nt
COc1ccc(NC(=O)CCC(=O)Nc2nnc(C3CCCCC3)s2)c(OC)c1 | -1.6 | 7.4 | -3.5 | -2.7 | 6.4 | -7.4 | nt | nt
CCCN(C)C[C@@H]1Oc2ncc(Br)cc2C(=O)N([C@H](C)CO)C[C@@H]1C | 5.1 | nt | -4.7 | 1.8 | -13.1 | -4.9 | nt | nt
CN(C)C(=O)C[C@@H]1CC[C@H]2[C@@H](COc3ccc(NC(=O)c4ccc(F)c(F)c4)cc3C(=O)N2C)O1 | 3.0 | nt | -1.3 | 0.4 | -15.2 | -1.0 | nt | nt
CCOC(=O)c1c(C)n(C)c2ccc(OCC(O)CN3CCC(C)CC3)cc12 (stereo not drawn) | -8.0 | 1.8 | 4.9 | 1.9 | ? | 25.7 | -7.6% | nt
CCN1CCc2c(sc(NC(=O)c3ccc(S(=O)(=O)N4CCOCC4)cc3)c2C(=O)OC)C1 | nt | -27.1 | -1.9 | nt | 80.3* | nt | -1.0% | nt
c1ccc(CC[C@@H]2CC[C@@H](CCc3ccccc3)N2)cc1 | 3.1 | -2.8 | -18.6 | 2.2 | 8.6 | 3.0 | nt | nt
CCOC(=O)c1c(NC(C)=O)sc2c(OCC(O)CN(CC)CC)c(Br)ccc12 (stereo not drawn) | 11.6 | -27.0 | 24.0 | 5.9 | 84.3* | 45.8 | 1.7% | nt
COc1ccccc1NC(=O)Cn1nnc2sc3c(c2c1=O)CC(C)(C)OC3 | 5.7 | nt | nt | -3.7 | ? | -22.9 | -17.0% | nt
COc1cccc(NC(=O)N2C[C@H](O)COC[C@@H]3O[C@H](CC(=O)NC4CCCC4)CC[C@H]32)c1 | -3.1 | nt | 9.6 | -2.8 | 1.2 | 0.4 | nt | nt
